Measured values reported in PubChem BioAssay AID1566 (Sanford-Burnham Center for Chemical Genomics, 2009).
Values joined by “and” are separate entries in the source; they are usually repeats but may differ in a detail not shown here. Equal entries are not always repeated. Hit rate of the full screen: of about 290,000 compounds, about 1,800 (0.62%) were called active. The sample holds actives, similar compounds and a random draw of the others, so the mix is not that of the screen. Values without a mark were called inactive. No stated cut-off is given here; in the data, active means inhibition above about 50%; inactive means the rest.

Assay: NOD2 signaling inhibitors, cell-based, luminescence, uHTS, HEK293 (AID 1566)
Details: HEK293 NOD2/NF-kB luciferase reporter, at 4 µM, stronger effect = higher value
Work on COc1ccc(/C=N/NC(=O)c2sc(C)nc2C)cc1 yielded an inhibition of 13.6%. COCC(=O)Nc1nc2ccc(C)cc2s1 gave an inhibition of -98.9%. Compound Cc1ccccc1-n1c(C)cc(/C=N/Nc2ccc([N+](=O)[O-])cn2)c1C has an inhibition of -29.9%. For Cc1ccc(C(=O)Nc2cnc3ccccc3c2)cc1, the inhibition was 54.2% (active). Work on Cc1oc(-c2ccc(Cl)cc2)nc1CN1CCCN(C(=O)c2ccco2)CC1 yielded an inhibition of 18.6%. With Cc1ccc(NC(=O)c2cc(C)nc3ccccc23)c(C)c1 the inhibition was 1.4%. In the case of COc1cc(C(=O)NCc2ccc(-c3nc4ccccc4s3)cc2)cc(OC)c1OC, the inhibition is reported as -72.3%. For COCCn1c(C)cc(C(=O)COC(=O)c2ccccc2Br)c1C, the inhibition was 68.7% (active). In the case of O=c1c2ccccc2c(C=Nc2ccc(S(=O)(=O)N3CCCCC3)cc2)c(O)n1-c1ccc(Cl)cn1, the inhibition is reported as -6.9%. CN(C)C(=O)C(OC(=O)c1ccc2ccccc2n1)c1ccccc1 (centres undefined) showed an inhibition of -9.4%. COc1ccc(O)c(-c2[nH]ncc2C(=O)c2cccc(C)c2)c1 gave an inhibition of 9.9%. With Nc1ccc2c(c1)OC1(CCCC1)O2 the inhibition was 69.9% (active). N#C/C(=C(/O)COC(=O)c1ccc(C#N)cc1)c1nc2ccccc2s1 gave an inhibition of -9.9%. Compound Nc1ncnc2c1ncn2Cc1ccccc1 has an inhibition of 6.4%. COc1ccc(-n2nc(C(=O)NCC(=O)N3CCN(Cc4ccccc4)CC3)c3ccccc3c2=O)cc1 showed an inhibition of -1.4%. In the case of CN1CCN(C(=O)/C=C/c2c(F)cccc2Cl)CC1, the inhibition is reported as 9.9%. COc1ccccc1N1C(=O)c2ccc(C(=O)Nc3ccccc3O)cc2C1=O gave an inhibition of -3.6%. Work on CCOCCCNS(=O)(=O)c1ccc(NC(=O)c2ccccc2)cc1 yielded an inhibition of 11.3%. Work on O=C(O)c1ccc(-n2c(/C=C/c3ccccc3)nc3ccccc3c2=O)cc1 yielded an inhibition of -19.9%. N[C@@H](CO)c1nnc([C@H](CC(=O)O)NC(=O)C2CCNCC2)o1 gave an inhibition of -3.6%. In the case of CCOc1cc(/C=C2\SC(=O)N(CC(=O)Nc3ccccc3F)C2=O)cc([N+](=O)[O-])c1O, the inhibition is reported as 55.8% (active). Work on CN1C(=O)/C(=C/c2ccc(OCc3ccc(C(=O)O)cc3)c(Cl)c2)NC1=S yielded an inhibition of 33.9%. CCCn1cnnc1CNC(=O)C1CCC(=O)N(CCc2ccc(OC)cc2)C1 (centres undefined) gave an inhibition of -2.5%. With Cc1ccccc1NC(=S)NNc1ncc(C(F)(F)F)cc1Cl the inhibition was 4.9%. In the case of Cc1sc2ncnc(NCCc3ccc(S(N)(=O)=O)cc3)c2c1C, the inhibition is reported as 55.7% (active). Work on Cc1cccc(NS(=O)(=O)c2ccc(NC(=O)N3CCCCC3)cc2)c1 yielded an inhibition of 33.7%. Compound COc1cc(C(=O)N[C@H](C(=O)NC(C)C23CC4CC(CC(C4)C2)C3)C(C)C)cc(OC)c1OC (some centres undefined) has an inhibition of 4%. For CCOC(=O)C1CCN(c2ncnc3c2cnn3-c2ccccc2)CC1, the inhibition was 1.8%. In the case of CCc1ccc(NC(=S)N(Cc2cccnc2)Cc2ccco2)cc1, the inhibition is reported as 6.5%. In the case of CCCCn1c(SCC(=O)c2ccccc2)nc2ccsc2c1=O, the inhibition is reported as 13.3%. For Cc1[nH]nc(N)c1-c1ccc(Cl)cc1, the inhibition was 14.7%. For COC(=O)c1ccc(CC(=O)c2ccc(O)cc2O)o1, the inhibition was 43.8%. Cc1csc2c(N3CCN(C(=O)Nc4ccccc4)CC3)ncnc12 gave an inhibition of 34.1%. With Cc1cc[n+](C(C)C(=O)c2ccc(-c3ccccc3)cc2)cc1 (centres undefined) the inhibition was 22.5%. With O=C(CN1CCN(C(c2ccccc2)c2ccccc2)CC1)Nc1ccc(N2CCOCC2)cc1 the inhibition was 6.9%. Cn1c(=O)oc2cc(S(=O)(=O)NCCC(=O)NC3CCCC3)ccc21 gave an inhibition of -0.1%. For O=C(O)c1cccc(CN2C(=O)S/C(=C/c3cccc([N+](=O)[O-])c3)C2=O)c1, the inhibition was -10.3%. In the case of CCOC(=O)CNC(=S)N(CCCN1CCN(C)CC1)Cc1cccs1, the inhibition is reported as -1.4%. Cc1ccc(/C=C/C(=O)Nn2cnnc2)cc1 showed an inhibition of 5%. Cc1ccc(C)c(OCC(=O)Nc2nc3ccc([N+](=O)[O-])cc3s2)c1 gave an inhibition of 25.2%. In the case of CCc1ccc(-c2nc(CSCC(=O)NCc3ccco3)c(C)o2)cc1, the inhibition is reported as 50% (active). Cc1ccc(C)c(N2CCN(CC(=O)Nc3ccc([N+](=O)[O-])cc3C(=O)Nc3ccccc3F)CC2)c1 gave an inhibition of -26.6%. Compound CCCCCc1nc2sc3c(c2c(=O)n1NC(=O)c1ccc([N+](=O)[O-])cc1)CC(C)(C)OC3 has an inhibition of 5.3%. With COc1ccc(-c2ccc3ccccc3n2)cc1 the inhibition was -226%. In the case of Cc1ccc(C(=O)CSc2ncnc3sc4c(c23)CCCC4)cc1, the inhibition is reported as 30.2%. In the case of CCN1CCN(C2=C(NS(=O)(=O)c3ccccc3)C(=O)c3ccccc3C2=O)CC1, the inhibition is reported as 18.2%. CCCC(C(=O)NC1CCCC1)N(CC1CCCO1)C(=O)c1snc(C(N)=O)c1N (centres undefined) showed an inhibition of -7.3%. With Cc1ccc(C(=O)N2CCCC(Nc3ccc(C)c(C)c3)C2)c(=O)[nH]1 (centres undefined) the inhibition was 9.6%. Work on CCOc1ccc(S(=O)(=O)N2CCC(C(=O)N3CCCC3)CC2)cc1C yielded an inhibition of 24.6%. With Cn1c(=O)[nH]c(=O)c2c1nc(NCc1ccccc1)n2Cc1ccc(F)cc1 the inhibition was 16%. CCN(CC)CCn1c(=S)[nH]c2ccc(Br)cc2c1=O gave an inhibition of 7.1%. Compound CCC(C)c1cc(S(=O)(=O)N2CCOCC2)ccc1OC (centres undefined) has an inhibition of -10.6%. C=CCc1cccc(/C=N/NC(=O)CNc2ccccc2)c1O showed an inhibition of 17.2%. With Cc1ccc2nc(NC(=O)CCCC(=O)O)sc2c1 the inhibition was 54.8% (active). For O=C1OCC2=C1C(c1ccccc1)CC(=O)N2c1ccc(F)cc1 (centres undefined), the inhibition was -3.1%. In the case of CC(C)CCOc1cccc(OCC(=O)Nc2ccncc2)c1, the inhibition is reported as 60% (active). In the case of CN(c1ccc2nc3ccccc3c(=O)n2n1)C1CCCCC1, the inhibition is reported as 79% (active). In the case of O=C(CCCN1C(=O)c2ccccc2C1=O)NCCC1=CCCCC1, the inhibition is reported as 5.4%. For CCOC(=O)c1cccc(NC(=O)c2ccc(NC(=O)C3CCCO3)cc2)c1 (centres undefined), the inhibition was 5.8%. Work on COc1ccc(N2CCN(C(=O)c3nc4nc(C)cc(C)n4n3)CC2)cc1 yielded an inhibition of 7.4%. With COc1ccc(-c2csc(N3CCN(c4cc(C)nc5ccccc45)CC3)n2)cc1OC the inhibition was 70% (active). Work on O=C(O)COc1ccccc1/C=N/NC(=O)CSc1nc2ccccc2s1 yielded an inhibition of -0.7%. CN1C(=O)/C(=C/c2ccccc2F)Sc2ccc(C(=O)N3CCCC3)cc21 showed an inhibition of 37.3%. For CCOC(=O)N1CCC(NC(=O)c2ccc3c(c2)N(C)CCS3)CC1, the inhibition was 4.6%. For COc1ccc(-c2nsc3c(N4CCCCC4)ncnc23)cc1, the inhibition was -13.3%. In the case of O=C(c1ccco1)N1CCCC(c2nc3c(nnn3Cc3c(Cl)cccc3Cl)c(=O)[nH]2)C1 (centres undefined), the inhibition is reported as -43.2%. Work on O=C(CC1CC2CCC1C2)OCC(=O)c1c[nH]c2ccccc12 (centres undefined) yielded an inhibition of 12.6%. In the case of Cc1ccc(C2(c3ccc(C)cc3)CC2C(=O)Nc2ccc([N+](=O)[O-])cc2O)cc1 (centres undefined), the inhibition is reported as 52.6% (active). Compound CCc1c(C)sc(NC(=O)c2cc(C)on2)c1C#N has an inhibition of -59.7%. Compound CCOc1ccc(CN(C)CC(=O)Nc2cc(OC)c([N+](=O)[O-])cc2C)cc1 has an inhibition of -8%. In the case of COc1ccc(S(=O)(=O)N/N=C\c2ccc([N+](=O)[O-])o2)c(OC)c1, the inhibition is reported as 52.1% (active). COc1cc(C(=O)Nc2sc3c(c2C(=O)O)CCC3)cc(OC)c1OC gave an inhibition of 23.1%. For Cc1ccc(NC2CCCN(C(=O)CCn3nccc3C)C2)cc1C (centres undefined), the inhibition was -4%. Compound COc1ccc(N(CC(=O)Nc2ccc(C)c(C)c2)C2=NC3CS(=O)(=O)CC3S2)cc1 (centres undefined) has an inhibition of 10.8%. Compound CCOc1ccc(NC(=O)CC2C(=O)N(c3ccccc3)C(=O)N2CCc2cccs2)cc1 (centres undefined) has an inhibition of 23.4%. Compound COc1cccc(N2CC(C(=O)Nc3nnc(SCCN4CCOCC4)s3)CC2=O)c1 (centres undefined) has an inhibition of 14.1%. COc1ccc(Cl)cc1NC(=O)COc1ccc(S(=O)(=O)N2CCOCC2)cc1C gave an inhibition of 11.3%. For Nc1c(-c2n[nH]c(=S)n2-c2ccc(Cl)cc2Cl)cnn1-c1ccccc1, the inhibition was -0.1%. O=C(c1cc(Cl)nc2ccccc12)N(Cc1nnc(-c2ccccc2Cl)o1)C1CC1 showed an inhibition of 14.2%. Compound CC1(C)c2ccccc2N2CCC(=O)NC21/C=C/c1ccco1 (centres undefined) has an inhibition of 3.8%. For Cc1ccc(S(=O)(=O)NCc2ccc(C(=O)N3CCN(c4ccccc4)CC3)cc2)cc1, the inhibition was 12.6%. O=C(Nc1ccc(Cl)cc1C(F)(F)F)c1ccccc1Cl showed an inhibition of 3.5%. In the case of Cc1ccc(-n2nc3c(=O)n(CCCC(=O)N4CCC(C)CC4)nc(C)c3c2C)cc1, the inhibition is reported as 27.9%. With COc1cc(NC(=O)C2CCCCC2)c2ncccc2c1 the inhibition was 7.2%. Work on O=C1CCCN2N=C(SCC(=O)Nc3cccc(F)c3)SC2=N1 yielded an inhibition of -16.8%. Compound Cc1ccc(NC(=O)c2ccc3c(c2)OCCO3)cc1S(=O)(=O)Nc1cccc(Cl)c1 has an inhibition of 10.3%. In the case of COc1cc(C(=O)N(c2ccc(C)c(C)c2)C2C=CS(=O)(=O)C2)cc(OC)c1OC (centres undefined), the inhibition is reported as -4.9%. Work on COc1ccc(Nc2nc3ccccc3nc2NS(=O)(=O)c2cccs2)cc1 yielded an inhibition of 37.8%. In the case of O=C(N/N=C/c1ccccc1O)C1CC(=O)N(c2ccc(F)cc2)C1 (centres undefined), the inhibition is reported as 59.3% (active). In the case of Cc1cc2ncc(C(=O)Nc3ccsc3C(=O)O)c(C)n2n1, the inhibition is reported as 20.1%. In the case of Cn1c(=O)c2c(nc(Oc3ccccc3)n2C)n(C)c1=O, the inhibition is reported as 4.8% and 12.7%. Work on CCOC(=O)c1c(N)sc(C(=O)N(CC)CC)c1C yielded an inhibition of 2.6%. In the case of CCNC(=S)N1CCN(CC(=O)Nc2ccc(OC)cc2)CC1, the inhibition is reported as -3.6%. Cc1nnc(NC(=O)c2c(-c3ccccc3)noc2C)s1 showed an inhibition of 4.4%.
